# About 410 targets per protein were measured; listed, in parts, are those with the strongest signals and a random draw of the rest.
# Legend:
# Test in all cases: glycan array binding signal (z-score within array); higher = stronger binding
# Conditions in all cases: glycan notation: IUPAC condensed, linker removed
# [1] = target: Gal(b1-4)GlcNAc(b1-3)Gal(b1-4)GlcNAc(b1-3)Gal(b1-4)GlcNAc(b1-2)Man(a1-3)[Gal(b1-4)GlcNAc(b1-3)Gal(b1-4)GlcNAc(b1-3)Gal(b1-4)GlcNAc(b1-2)Man(a1-6)]Man(b1-4)GlcNAc(b1-4)[Fuc(a1-6)]GlcNAc
# Summary of the method: (§1)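 Glycan array binding is given as a within-array Z-score, which can be read as non-binding when negative. The arrays, 3228 of them, came from the Consortium for Functional Glycomics database and were retained only where the protein sequence was available. Z-scores were averaged across arrays of the same protein sequence at different concentrations or buffers and across linkers.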
# [2] = target: Gal(b1-4)GlcNAc(b1-3)[Gal(b1-4)GlcNAc(b1-6)]Gal(b1-4)GlcNAc
# Summary of the method: as §1
# [3] = target: Gal3S6S(b1-4)GlcNAc
# Summary of the method: as §1
# [4] = target: GalNAc(a1-3)GalNAc(b1-3)Gal(a1-4)Gal(b1-4)Glc
# Summary of the method: as §1
# [5] = target: GalNAc(b1-4)GlcNAc(b1-2)Man(a1-3)[GalNAc(b1-4)GlcNAc(b1-2)Man(a1-6)]Man(b1-4)GlcNAc(b1-4)GlcNAc
# Summary of the method: as §1
# [6] = target: GalNAc(b1-4)GlcNAc(b1-3)GalNAc(b1-4)GlcNAc
# Summary of the method: as §1
# [7] = target: GalNAc(b1-4)GlcNAc6S
# Summary of the method: as §1
# [8] = target: GalNAc3S(b1-4)GlcNAc
# Summary of the method: as §1
# [9] = target: GlcA(b1-3)GlcNAc
# Summary of the method: as §1
# [10] = target: GlcNAc(a1-3)Gal(b1-4)GlcNAc
# Summary of the method: as §1
# [11] = target: GlcNAc(b1-2)Gal(b1-3)GalNAc
# Summary of the method: as §1
# [12] = target: GlcNAc(b1-2)Man(a1-3)[GlcNAc(b1-4)][GlcNAc(b1-2)Man(a1-6)]Man(b1-4)GlcNAc(b1-4)[Fuc(a1-6)]GlcNAc
# Summary of the method: as §1
# [13] = target: GlcNAc(b1-3)Gal(b1-4)GlcNAc(b1-3)Gal(b1-4)GlcNAc
# Summary of the method: as §1
# [14] = target: GlcNAc(b1-3)Gal(b1-4)GlcNAc(b1-3)Gal(b1-4)GlcNAc(b1-2)Man(a1-3)[GlcNAc(b1-3)Gal(b1-4)GlcNAc(b1-3)Gal(b1-4)GlcNAc(b1-2)Man(a1-6)]Man(b1-4)GlcNAc(b1-4)GlcNAc
# Summary of the method: as §1
# [15] = target: GlcNAc(b1-3)Gal(b1-4)GlcNAc(b1-3)Gal(b1-4)GlcNAc(b1-2)[GlcNAc(b1-3)Gal(b1-4)GlcNAc(b1-3)Gal(b1-4)GlcNAc(b1-6)]Man(a1-6)[GlcNAc(b1-3)Gal(b1-4)GlcNAc(b1-3)Gal(b1-4)GlcNAc(b1-2)Man(a1-3)]Man(b1-4)GlcNAc(b1-4)[Fuc(a1-6)]GlcNAc
# Summary of the method: as §1
# [16] = target: GlcNAc(b1-3)Gal(b1-4)GlcNAc(b1-3)Gal(b1-4)GlcNAc(b1-3)Gal(b1-4)GlcNAc(b1-2)[GlcNAc(b1-3)Gal(b1-4)GlcNAc(b1-3)Gal(b1-4)GlcNAc(b1-3)Gal(b1-4)GlcNAc(b1-6)]Man(a1-6)[GlcNAc(b1-3)Gal(b1-4)GlcNAc(b1-3)Gal(b1-4)GlcNAc(b1-3)Gal(b1-4)GlcNAc(b1-2)Man(a1-3)]Man(b1-4)GlcNAc(b1-4)[Fuc(a1-6)]GlcNAc
# Summary of the method: as §1
# [17] = target: Neu5Ac(a2-3)Gal(b1-3)GalNAc(b1-3)Gal(a1-4)Gal(b1-4)Glc
# Summary of the method: as §1
# [18] = target: Neu5Ac(a2-3)Gal(b1-4)GlcNAc(b1-2)[Neu5Ac(a2-3)Gal(b1-4)GlcNAc(b1-6)]Man(a1-6)[Neu5Ac(a2-3)Gal(b1-4)GlcNAc(b1-2)Man(a1-3)][GlcNAc(b1-4)]Man(b1-4)GlcNAc(b1-4)GlcNAc
# Summary of the method: as §1
# [19] = target: Neu5Ac(a2-3)Gal(b1-4)GlcNAc(b1-3)Gal(b1-3)GlcNAc
# Summary of the method: as §1
# [20] = target: Neu5Ac(a2-3)Gal(b1-4)[Fuc(a1-3)]GlcNAc
# Summary of the method: as §1
# [21] = target: Neu5Ac(a2-3)Gal(b1-4)[Fuc(a1-3)]GlcNAc(b1-3)GalNAc
# Summary of the method: as §1
# [22] = target: Neu5Ac(a2-6)Gal(b1-4)GlcNAc(b1-2)Man(a1-3)Man(b1-4)GlcNAc(b1-4)GlcNAc
# Summary of the method: as §1
# [23] = target: Neu5Ac(a2-6)Gal(b1-4)GlcNAc(b1-2)Man(a1-3)[GlcNAc(b1-4)][Neu5Ac(a2-6)Gal(b1-4)GlcNAc(b1-2)Man(a1-6)]Man(b1-4)GlcNAc(b1-4)GlcNAc
# Summary of the method: as §1
# [24] = target: Neu5Ac(a2-6)Gal(b1-4)GlcNAc(b1-2)Man(a1-3)[Neu5Ac(a2-6)Gal(b1-4)GlcNAc(b1-2)Man(a1-6)]Man(b1-4)GlcNAc(b1-4)GlcNAc
# Summary of the method: as §1
# [25] = target: Neu5Ac(a2-6)Gal(b1-4)GlcNAc(b1-2)Man(a1-3)[Neu5Ac(a2-6)Gal(b1-4)GlcNAc(b1-2)Man(a1-6)]Man(b1-4)GlcNAc(b1-4)[Fuc(a1-6)]GlcNAc
# Summary of the method: as §1
# [26] = target: Neu5Ac(b2-6)Gal(b1-4)GlcNAc
# Summary of the method: as §1
# [27] = target: Neu5Gc(a2-6)Gal(b1-4)GlcNAc
# Summary of the method: as §1
# [28] = target: Neu5Gc(a2-8)Neu5Gc(a2-3)Gal(b1-4)GlcNAc
# Summary of the method: as §1
binder,measurement,setting,value
"SUN4 (Saccharomyces cerevisiae), P53616 (protein) MGSSHHHHHHSSGLVPRGSHNGSIYGDLADFSGPYEKFEDGTIPCGQFPSGQGVIPISWLDEGGWSGVENTDTSTGGSCKEGSYCSYACQPGMSKTQWPSDQPSDGRSIGGLLCKDGYLYRSNTDTDYLCEWGVDAAYVVSELSNDVAICRTDYPGTENMVIPTYVQAGDSLPLTVVDQDTYYTWQGLKTSAQYYVNNAGISVEDACVWGSSSSGVGNWAPLNFGAGSSDGVAYLSLIPNPNNGNALNFNVKIVAADDSSTVNGECIYENGSFSGGSDGCTVSVTAGKAKFVLYN",glycan array binding signal (z-score),[1],2.9
same,glycan array binding signal (z-score),[2],-1.28
same,glycan array binding signal (z-score),[3],2.2
same,glycan array binding signal (z-score),[4],-0.199
same,glycan array binding signal (z-score),[5],4.51
same,glycan array binding signal (z-score),[6],-0.309
same,glycan array binding signal (z-score),[7],0.149
same,glycan array binding signal (z-score),[8],1.87
same,glycan array binding signal (z-score),[9],-0.127
same,glycan array binding signal (z-score),[10],0.414
same,glycan array binding signal (z-score),[11],0.963
same,glycan array binding signal (z-score),[12],-0.555
same,glycan array binding signal (z-score),[13],0.244
same,glycan array binding signal (z-score),[14],0.121
same,glycan array binding signal (z-score),[15],1.97
same,glycan array binding signal (z-score),[16],1.86
same,glycan array binding signal (z-score),[17],0.263
same,glycan array binding signal (z-score),[18],-0.391
same,glycan array binding signal (z-score),[19],-0.71
same,glycan array binding signal (z-score),[20],-0.661
same,glycan array binding signal (z-score),[21],1.91
same,glycan array binding signal (z-score),[22],-0.036
same,glycan array binding signal (z-score),[23],0.646
same,glycan array binding signal (z-score),[24],0.023
same,glycan array binding signal (z-score),[25],0.827
same,glycan array binding signal (z-score),[26],-0.182
same,glycan array binding signal (z-score),[27],-0.424
same,glycan array binding signal (z-score),[28],-0.415

# From the supplement of paper PMC8728848
